Measurements: PubChem BioAssay (NCI)
Compounds without any hit were thinned out: in the full panel of roughly 83,000, 20% have a hit.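 Cells were grown in 96-well plates and exposed to the test compound at a single concentration for 48 hours; results are reported as percent growth, with values below 10 considered active.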 A number with no mark means an inactive call. Active and inactive are the calls of the source.

test system: HL-60(TB) leukemia; assay: NCI-60 one-dose screen, 48 h (100 = growth as untreated, 0 = no growth, -100 = all killed); details: 10 µM unless noted

Compound | growth
CC(=O)Oc1ccccc1C(=O)Oc1ccc(C(=O)/C=C/c2ccncc2)cc1 | 3.04% (active)
COc1ccc(C(SCCNCc2cc(N(C)C)ccn2)(c2ccccc2)c2ccccc2)cc1 | -43.7% (active)
CC1(C)CC[C@]2(C(=O)O)CC[C@]3(C)C(=CCC4[C@@]5(C)C[C@@H](O)[C@@H]6OC(c7ccco7)OC[C@@]6(C)C5CC[C@]43C)C2C1 (some centres undefined) | 13.5%
O=C(Nc1nc2ccc([N+](=O)[O-])cc2s1)Nc1ccccc1I | -1.54% (active)
O=C1NC(=NC23CC4CC(CC(C4)C2)C3)N/C1=C\c1ccc2ncsc2c1 | -16.1% (active)
CN(C)c1ccnc(CNCCSC2(c3ccc(C(F)(F)F)cc3)c3ccccc3CCc3ccccc32)c1 | -41.9% (active)
C=C1CCC2C3(C)COC(c4ccc(F)cc4)OC3CCC2(C)C1CC(O)C1=CCOC1=O (centres undefined) | 35.9%
O=C1Nc2ccc(Cl)cc2/C1=C/c1ccc(OCc2ccc(Br)cc2F)cc1 | 83.2%
N#Cc1c(NC(=O)c2ccc(C(F)(F)F)cc2)sc2c1CCC(O)=C2 | 6.28% (active)
ClC(Cn1ncc2c(Nc3cccc(Br)c3)nc(SCCN3CCOCC3)nc21)c1ccc(Br)cc1 (centres undefined) | -31.9% (active)
Cc1cc(Cl)ccc1NC(=O)Nc1ccc(-c2ccc3c(c2)NC(=O)/C3=C\c2ccc[nH]2)cc1 | 78.9%
CN1CCc2c(sc3ncnc(N/N=C/c4cn(-c5ccccc5)nc4-c4ccc(Br)cc4)c23)C1 | -4.94% (active)
Brc1ccc(/C=C/c2n(Cc3ccc4ccccc4c3)c3ccccc3[n+]2Cc2ccc3ccccc3c2)cc1 | -48.7% (active)
O=c1nc(-c2ccccc2)cc(-c2cc3ccccc3nc2Cl)[nH]1 | -34.7% (active)
Nc1cccnc1/C=N/NC(=S)NCCNC(=O)c1ccc(-n2nc(-c3ccccc3O)nc2-c2ccccc2O)cc1 | -8.62% (active)
C[C@@H]1CN(c2ccc3ncc(C#Cc4cncc(C(=O)Nc5ccc(CN6CCN(C)CC6)c(C(F)(F)F)c5)c4)n3n2)C[C@@H](C)O1 | -53.6% (active)
COc1c(F)ccc(C(=O)Nc2ccc3nc(NC(=O)C4CCCN(S(=O)(=O)c5ccc(Br)c(F)c5)C4)sc3c2)c1F (centres undefined) | 88.8%

Compound | growth
C=C1CCC2C3(C)COC(c4c(F)cccc4F)OC3CCC2(C)C1CC(O)C1=CCOC1=O (centres undefined) | 81.6%
CN(C)CCCNC(=O)c1cc(NC(=O)c2cc(NC(=O)c3ccc(C#Cc4ccccc4)cc3)cn2C)cn1C | -69.6% (active)
C/C(=N\N=C1/C(=O)Nc2ccccc21)c1ccc2c(c1)Nc1ccccc1S2 | 63.6%
CN(C)c1nc(NCCNS(=O)(=O)c2ccc(C3=Nc4c(N)nc(N)nc4NC(c4ccc(C(F)(F)F)cc4)C3)cc2)nc(Nc2ccc(F)cc2)n1 (centres undefined) | -13.7% (active)
CC1=N/C(=C\c2ccc(N(C)C)cc2)C(=O)N1CCc1ccc(S(N)(=O)=O)cc1 | 102%
COc1cc2cc(C(=O)N3C[C@@H](CCl)c4c3cc(OC(=O)N(CCC(=O)N3CCN(C)CC3)[C@H]3CCSSC3)c3ccccc43)[nH]c2c(OC)c1OC | -34.5% (active)
Cc1ccc(Cl)cc1NC(=O)Nc1nc2ccc([N+](=O)[O-])cc2s1 | 1.69% (active)
Cc1ccc(-c2cc(C(=O)N=Nc3c(O)[nH]c4ccccc34)c3ccccc3n2)cc1 | 28.2%
S=C(Nc1ccc(OCc2nc3ccccc3[nH]2)cc1)NC1CCCCC1 | 103%
COc1ccc2[nH]cc(-c3cc4nc(-c5cn(C)c6ncc(Br)cc56)cc(N)n4n3)c2c1 | -61.2% (active)
COc1cc2c(c(OC)c1OC)C(=O)CC(c1cccc(NC(=O)c3cc(NC(=O)[C@H](C)N)ccc3Cl)c1)O2 (some centres undefined) | 2.28% (active)
CC(=O)Nc1ccc(-n2cnc3ccc(-c4ccc(O)cc4)cc32)cc1 | 38.2%
Cc1ccc(C(=O)Nc2ccc(-n3c(C)nc4c(cnn4-c4ccccc4)c3=O)cc2)cc1 | 51.4%
O=C1Nc2cc(-c3ccc(NC(=O)c4cccs4)cc3)ccc2/C1=C/c1ccc[nH]1 | 90.9%
CSc1nc(-c2cccc(C)c2)c2cc(-c3ccccc3)n(C)c2n1 | -15.8% (active)
Cn1cc(-c2cc(N)n3nc(-c4c[nH]c5ccccc45)cc3n2)c2cc(F)ccc21 | 7.1% (active)
CC(C)(C)c1cc(/C=C2\S/C(=N/c3ncn[nH]3)NC2=O)cc(C(C)(C)C)c1O | 6.76% (active)
